# Tests used:
# Assay in all cases: SPOT peptide array binding signal intensity (averaged, normalized) (arbitrary units (background-subtracted, floor 0; scale differs between SH3 domains)); higher = stronger binding of the SH3 domain to the peptide
# AgAbp1 = biological target: AgAbp1
# Procedure: (§1)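 GST-tagged SH3 domains from S. cerevisiae (Sc), A. gossypii (Ag), C. albicans (Ca) and S. pombe (Sp) were incubated at 10 ug/ml overnight at 4 C on cellulose SPOT membranes carrying 292 synthetic 15-mer peptides mined from the S. cerevisiae proteome (cysteines replaced by serines). Binding was detected with anti-GST antibody, HRP secondary and chemiluminescence, quantified with Genespotter, and reported as normalized spot intensities averaged over biological replicates.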
# AgBbc1 = biological target: AgBbc1
# Procedure: as §1
# AgBem1-D1 = biological target: AgBem1-D1
# Procedure: as §1
# AgBzz1-D1 = biological target: AgBzz1-D1
# Procedure: as §1
# AgBzz1-D2 = biological target: AgBzz1-D2
# Procedure: as §1
# AgCyk3 = biological target: AgCyk3
# Procedure: as §1
# AgFus1 = biological target: AgFus1
# Procedure: as §1
# AgHof1 = biological target: AgHof1
# Procedure: as §1
# AgHse1 = biological target: AgHse1
# Procedure: as §1
# AgLsb1 = biological target: AgLsb1
# Procedure: as §1
# AgLsb4 = biological target: AgLsb4
# Procedure: as §1
# AgMyo5 = biological target: AgMyo5
# Procedure: as §1
# AgNbp2 = biological target: AgNbp2
# Procedure: as §1
# AgRvs167 = biological target: AgRvs167
# Procedure: as §1
# AgSho1 = biological target: AgSho1
# Procedure: as §1
# AgSla1-D1-D2 = biological target: AgSla1-D1-D2
# Procedure: as §1
# AgSla1-D3 = biological target: AgSla1-D3
# Procedure: as §1
# CaAbp1-D1 = biological target: CaAbp1-D1
# Procedure: as §1
# CaAbp1-D2 = biological target: CaAbp1-D2
# Procedure: as §1
# CaBbc1 = biological target: CaBbc1
# Procedure: as §1
# CaBem1-D1 = biological target: CaBem1-D1
# Procedure: as §1
# CaBzz1-D1 = biological target: CaBzz1-D1
# Procedure: as §1
# CaBzz1-D2 = biological target: CaBzz1-D2
# Procedure: as §1
# CaCyk3 = biological target: CaCyk3
# Procedure: as §1
# CaFus1 = biological target: CaFus1
# Procedure: as §1
# CaHof1 = biological target: CaHof1
# Procedure: as §1
# CaHse1 = biological target: CaHse1
# Procedure: as §1
# CaLsb1 = biological target: CaLsb1
# Procedure: as §1
# CaLsb4 = biological target: CaLsb4
# Procedure: as §1
# CaMyo5 = biological target: CaMyo5
# Procedure: as §1
# CaNbp2 = biological target: CaNbp2
# Procedure: as §1
# CaRvs167 = biological target: CaRvs167
# Procedure: as §1
# CaRvs167-3 = biological target: CaRvs167-3
# Procedure: as §1
# CaSho1 = biological target: CaSho1
# Procedure: as §1
# CaSla1-D1-D2 = biological target: CaSla1-D1-D2
# Procedure: as §1
# CaSla1-D3 = biological target: CaSla1-D3
# Procedure: as §1
# ScAbp1 = biological target: ScAbp1
# Procedure: as §1
# ScBbc1 = biological target: ScBbc1
# Procedure: as §1
# ScBem1-D1 = biological target: ScBem1-D1
# Procedure: as §1
# ScBzz1-D1 = biological target: ScBzz1-D1
# Procedure: as §1
# ScBzz1-D2 = biological target: ScBzz1-D2
# Procedure: as §1
# ScCyk3 = biological target: ScCyk3
# Procedure: as §1
# ScFus1 = biological target: ScFus1
# Procedure: as §1
# ScHof1 = biological target: ScHof1
# Procedure: as §1
# ScHse1 = biological target: ScHse1
# Procedure: as §1
# ScLsb1 = biological target: ScLsb1
# Procedure: as §1
# ScLsb2 = biological target: ScLsb2
# Procedure: as §1
# ScLsb3 = biological target: ScLsb3
# Procedure: as §1
# ScLsb4 = biological target: ScLsb4
# Procedure: as §1
# ScMyo3 = biological target: ScMyo3
# Procedure: as §1
# ScMyo5 = biological target: ScMyo5
# Procedure: as §1
# ScNbp2 = biological target: ScNbp2
# Procedure: as §1
# ScPex13 = biological target: ScPex13
# Procedure: as §1
# ScRvs167 = biological target: ScRvs167
# Procedure: as §1
# ScSho1 = biological target: ScSho1
# Procedure: as §1
# ScSla1-D1-D2 = biological target: ScSla1-D1-D2
# Procedure: as §1
# ScSla1-D3 = biological target: ScSla1-D3
# Procedure: as §1
# SpAbp1-D1 = biological target: SpAbp1-D1
# Procedure: as §1
# SpBbc1 = biological target: SpBbc1
# Procedure: as §1
# SpBzz1-D1 = biological target: SpBzz1-D1
# Procedure: as §1
# SpBzz1-D2 = biological target: SpBzz1-D2
# Procedure: as §1
# SpCyk3 = biological target: SpCyk3
# Procedure: as §1
# SpHof1 = biological target: SpHof1
# Procedure: as §1
# SpHof1-2 = biological target: SpHof1-2
# Procedure: as §1
# SpHof1-3 = biological target: SpHof1-3
# Procedure: as §1
# SpHse1 = biological target: SpHse1
# Procedure: as §1
# SpLsb1 = biological target: SpLsb1
# Procedure: as §1
# SpLsb4 = biological target: SpLsb4
# Procedure: as §1
# SpMyo1 = biological target: SpMyo1
# Procedure: as §1
# SpNbp2 = biological target: SpNbp2
# Procedure: as §1
# SpPex13 = biological target: SpPex13
# Procedure: as §1
# SpRvs167 = biological target: SpRvs167
# Procedure: as §1
# SpSla1-D1-D2 = biological target: SpSla1-D1-D2
# Procedure: as §1
# SpSla1-D3 = biological target: SpSla1-D3
# Procedure: as §1
binder,measurement,setting,value
KRKRRLPVSEDTNTK,SPOT peptide array binding signal intensity,AgAbp1,42.5
same,SPOT peptide array binding signal intensity,AgBbc1,25
same,SPOT peptide array binding signal intensity,AgBem1-D1,322
same,SPOT peptide array binding signal intensity,AgBzz1-D1,26.5
same,SPOT peptide array binding signal intensity,AgBzz1-D2,47.5
same,SPOT peptide array binding signal intensity,AgCyk3,1
same,SPOT peptide array binding signal intensity,AgFus1,519
same,SPOT peptide array binding signal intensity,AgHof1,87
same,SPOT peptide array binding signal intensity,AgHse1,656
same,SPOT peptide array binding signal intensity,AgLsb1,1.5
same,SPOT peptide array binding signal intensity,AgLsb4,46.5
same,SPOT peptide array binding signal intensity,AgMyo5,1.5
same,SPOT peptide array binding signal intensity,AgNbp2,213
same,SPOT peptide array binding signal intensity,AgRvs167,3.5
same,SPOT peptide array binding signal intensity,AgSho1,53
same,SPOT peptide array binding signal intensity,AgSla1-D1-D2,25.5
same,SPOT peptide array binding signal intensity,AgSla1-D3,7
same,SPOT peptide array binding signal intensity,CaAbp1-D1,514
same,SPOT peptide array binding signal intensity,CaAbp1-D2,626
same,SPOT peptide array binding signal intensity,CaBbc1,97
same,SPOT peptide array binding signal intensity,CaBem1-D1,3
same,SPOT peptide array binding signal intensity,CaBzz1-D1,85
same,SPOT peptide array binding signal intensity,CaBzz1-D2,69.8
same,SPOT peptide array binding signal intensity,CaCyk3,24
same,SPOT peptide array binding signal intensity,CaFus1,1030
same,SPOT peptide array binding signal intensity,CaHof1,0.5
same,SPOT peptide array binding signal intensity,CaHse1,49
same,SPOT peptide array binding signal intensity,CaLsb1,0.75
same,SPOT peptide array binding signal intensity,CaLsb4,154
same,SPOT peptide array binding signal intensity,CaMyo5,3
same,SPOT peptide array binding signal intensity,CaNbp2,255
same,SPOT peptide array binding signal intensity,CaRvs167,8.67
same,SPOT peptide array binding signal intensity,CaRvs167-3,9.75
same,SPOT peptide array binding signal intensity,CaSho1,288
same,SPOT peptide array binding signal intensity,CaSla1-D1-D2,8
same,SPOT peptide array binding signal intensity,CaSla1-D3,8.75
same,SPOT peptide array binding signal intensity,ScAbp1,30
same,SPOT peptide array binding signal intensity,ScBbc1,30
same,SPOT peptide array binding signal intensity,ScBem1-D1,183
same,SPOT peptide array binding signal intensity,ScBzz1-D1,15.5
same,SPOT peptide array binding signal intensity,ScBzz1-D2,16.5
same,SPOT peptide array binding signal intensity,ScCyk3,143
same,SPOT peptide array binding signal intensity,ScFus1,298
same,SPOT peptide array binding signal intensity,ScHof1,3.5
same,SPOT peptide array binding signal intensity,ScHse1,1340
same,SPOT peptide array binding signal intensity,ScLsb1,1.5
same,SPOT peptide array binding signal intensity,ScLsb2,11
same,SPOT peptide array binding signal intensity,ScLsb3,562
same,SPOT peptide array binding signal intensity,ScLsb4,16
same,SPOT peptide array binding signal intensity,ScMyo3,5.75
same,SPOT peptide array binding signal intensity,ScMyo5,6.75
same,SPOT peptide array binding signal intensity,ScNbp2,210
same,SPOT peptide array binding signal intensity,ScPex13,0.5
same,SPOT peptide array binding signal intensity,ScRvs167,16.3
same,SPOT peptide array binding signal intensity,ScSho1,808
same,SPOT peptide array binding signal intensity,ScSla1-D1-D2,261
same,SPOT peptide array binding signal intensity,ScSla1-D3,103
same,SPOT peptide array binding signal intensity,SpAbp1-D1,214
same,SPOT peptide array binding signal intensity,SpBbc1,3
same,SPOT peptide array binding signal intensity,SpBzz1-D1,40
same,SPOT peptide array binding signal intensity,SpBzz1-D2,≤ 0
same,SPOT peptide array binding signal intensity,SpCyk3,6.5
same,SPOT peptide array binding signal intensity,SpHof1,150
same,SPOT peptide array binding signal intensity,SpHof1-2,12
same,SPOT peptide array binding signal intensity,SpHof1-3,602
same,SPOT peptide array binding signal intensity,SpHse1,391
same,SPOT peptide array binding signal intensity,SpLsb1,5.75
same,SPOT peptide array binding signal intensity,SpLsb4,268
same,SPOT peptide array binding signal intensity,SpMyo1,3.5
same,SPOT peptide array binding signal intensity,SpNbp2,331
same,SPOT peptide array binding signal intensity,SpPex13,8.5
same,SPOT peptide array binding signal intensity,SpRvs167,2.83
same,SPOT peptide array binding signal intensity,SpSla1-D1-D2,≤ 0
same,SPOT peptide array binding signal intensity,SpSla1-D3,6
